Measured values from the supplement of paper PMC10105736.
A number with no mark means an inactive call.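 How the source made its calls: active = MAPPIT score above the 99th percentile of random reference set scores in the same batch; inactive = at or below it.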

How the values were obtained:
Assay in all cases: MAPPIT interaction score (arbitrary units); higher = stronger binary interaction signal, active = hit call of the paper
C15 = conditions: MAPPIT configuration: N-N
CG8813 = conditions: MAPPIT configuration: N-N; pair source set: Lit-BS-16
Lamtor3 = conditions: MAPPIT configuration: N-N; pair source set: Curagen_high_conf
Nplp1 = conditions: MAPPIT configuration: N-N; pair source set: Curagen_low_conf
Rm62 = conditions: MAPPIT configuration: N-N; pair source set: Curagen_low_conf
Traf-like = conditions: MAPPIT configuration: N-N; pair source set: Curagen_low_conf
row = conditions: MAPPIT configuration: N-N; pair source set: Curagen_low_conf
Blos1 = conditions: MAPPIT configuration: N-N; pair source set: Finley_Y2H
Tm1 = conditions: MAPPIT configuration: N-N; pair source set: screen_2
mldr = conditions: MAPPIT configuration: N-N; pair source set: Finley_Y2H
Bx = conditions: MAPPIT configuration: N-N; pair source set: screen_2
CG5618 = conditions: MAPPIT configuration: N-N; pair source set: Curagen_low_conf
Lim1 = conditions: MAPPIT configuration: N-N; pair source set: Curagen_high_conf
Blos2 = conditions: MAPPIT configuration: N-N; pair source set: Curagen_low_conf
Bin1 = conditions: MAPPIT configuration: N-N; pair source set: Lit-BM-16
Dhx15 = conditions: MAPPIT configuration: N-N; pair source set: DPIM
p53 = conditions: MAPPIT configuration: N-N; pair source set: Finley_Y2H
CG5050 = conditions: MAPPIT configuration: N-N; pair source set: Curagen_high_conf
rdx = conditions: MAPPIT configuration: N-N; pair source set: Curagen_high_conf
Bro = conditions: MAPPIT configuration: N-N; pair source set: screen_2
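Further: HEK293T cells with Epo stimulation, STAT-responsive firefly luciferase reporter, fold induction versus unstimulated cells divided by the larger fold induction of two negative controls lacking either bait or prey.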

B1: Rm62 (protein)
chain: MLKLVQYIAPRVGGATPRPTACGWGNLLLISPRSGASSEKCITQRRHFLFSSASSSGTFASSSSLCTEQRQQFHGSRRNRETILFPSTYSSLQAQSQRAFRDSSKPDSDDYVDSIPKAEQRTRTRKSLFNDPDERTEEIKIEGVMAPHDRDFGHSGRGGRGGDRGGDDRRGGGGGGNRFGGGGGGGDYHGIRNGRVEKRRDDRGGGNRFGGGGGFGDRRGGGGGGSQDLPMRPVDFSNLAPFKKNFYQEHPNVANRSPYEVQRYREEQEITVRGQVPNPIQDFSEVHLPDYVMKEIRRQGYKAPTAIQAQGWPIAMSGSNFVGIAKTGSGKTLGYILPAIVHINNQQPLQRGDGPIALVLAPTRELAQQIQQVATEFGSSSYVRNTCVFGGAPKGGQMRDLQRGCEIVIATPGRLIDFLSAGSTNLKRCTYLVLDEADRMLDMGFEPQIRKIVSQIRPDRQTLMWSATWPKEVKQLAEDFLGNYIQINIGSLELSANHNIRQVVDVCDEFSKEEKLKTLLSDIYDTSESPGKIIIFVETKRRVDNLVRFIRSFGVRCGAIHGDKSQSERDFVLREFRSGKSNILVATDVAARGLDVDGIKYVINFDYPQNSEDYIHRIGRTGRSNTKGTSFAFFTKNNAKQAKALVDVLREANQEINPALENLARNSRYDGGGGRSRYGGGGGGGRFGGGGFKKGSLSNGRGFGGGGGGGGEGRHSRFD
MAPPIT interaction score (C15; pair source set: Curagen_low_conf): -0.475 | MAPPIT interaction score (C15; pair source set: Finley_Y2H): 0.053 | MAPPIT interaction score (CG8813): -0.848 | MAPPIT interaction score (Lamtor3): 0.248 | MAPPIT interaction score (Nplp1): -0.193 | MAPPIT interaction score (Rm62): -0.712 | MAPPIT interaction score (Traf-like): 0.928 | MAPPIT interaction score (row): 0.558

B2: Blos2 (protein)
chain: MDKPTTSAAAAAAQDSNLLPDSPQHGPTLSSASSFEALTRHDPNLSRLATKMFNKTEEYITHELNAPLEDYKLLEEMNKATIAKYKDMRQIAENLNTSTSELSLKFQQLAPMMQQIDEISDTVDKLEAAAYKLDAYSIALENRVKCVLQRKSGGGQVAQ
MAPPIT interaction score (Blos1): 2.29 | MAPPIT interaction score (Tm1): 1.6 | MAPPIT interaction score (mldr): 0.813

B3: Chi (protein)
chain: MSWQDYVDNQLLASQCVTKACIAGHDGNIWAQSSGFEVTKEELSKLISGFDQQDGLTSNGVTLAGQRYIYLSGTDRVVRAKLGRSGVHCMKTTQAVIVSIYEDPVQPQQAASVVEKLGDYLITCGY
MAPPIT interaction score (Bx): 6.14 (active) | MAPPIT interaction score (CG5618): 0.207 | MAPPIT interaction score (Lim1): 1.91

B4: drk (protein)
chain: MEAIAKHDFSATADDELSFRKTQILKILNMEDDSNWYRAELDGKEGLIPSNYIEMKNHDWYYGRITRADAEKLLSNKHEGAFLIRISESSPGDFSLSVKCPDGVQHFKVLRDAQSKFFLWVVKFNSLNELVEYHRTASVSRSQDVKLRDMIPEEMLVQALYDFVPQESGELDFRRGDVITVTDRSDENWWNGEIGNRKGIFPATYVTPYHS
MAPPIT interaction score (Blos2): 0.473

B5: bcd (protein)
chain: MAQPPPDQNFYHHPLPHTHTHPHPHSHPHPHSHPHPHHQHPQLQLPPQFRNPFDLLFDERTGAINYNYIRPYLPNQMPKPDVFPSEELPDSLVMRRPRRTRTTFTSSQIAELEQHFLQGRYLTAPRLADLSAKLALGTAQVKIWFKNRRRRHKIQSDQHKDQSYEGMPLSPGMKQSDGDPPSLQTLSLGGGATPNALTPSPTPSTPTAHMTEHYSESFNAYYNYNGGHNHAQANRHMHMQYPSGGGPGPGSTNVNGGQFFQQQQVHNHQQQLHHQGNHVPHQMQQQQQQAQQQQYHHFDFQQKQASACRVLVKDEPEADYNFNSSYYMRSGMSGATASASAVARGAASPGSEVYEPLTPKNDESPSLCGIGIGGPCAIAVGETEAADDMDDGTSKKTTLQILEPLKGLDKSCDDGSSDDMSTGIRALAGTGNRGAAFAKFGKPSPPQGPQPPLGMGGVAMGESNQYQCTMDTIMQAYNPHRNAAGNSQFAYCFN
MAPPIT interaction score (Bin1): 0.579 | MAPPIT interaction score (Dhx15): 1.72 | MAPPIT interaction score (p53): -0.0711

B6: Polr3F (protein)
chain: MATEVSQLLLAVVQGIPAGATNDDLTKALPDVPAATRVEALNILLQEGGIEILKKGEKLVYRAKDPEKKSALPKDADNEEKVVYGIVEEGGNKGIWIRDIRMKSNLNMIQLNKILKNLETKKLIKAVKSVNASKKKVYMLYNLEPDLSITGGAWYQDQDFEVEFVDVLNQQCLRFLQMKRDSAEKKREGPLAFKQMSCCTVNEVQKFISDLGISKVNLAEADLETILKTVVYDGNAERVRQQDGSFVYRAVNAPLPPTGLVQMPCGICPVIKNCSNCGDVTAITCEYMRDWLD
MAPPIT interaction score (C15; pair source set: Lit-BS-16): 0.0584 | MAPPIT interaction score (CG5050): 0.169 | MAPPIT interaction score (rdx): -0.105

B7: run (protein)
chain: MHLPAGPTMVANNTQVLAAAAAAAAAAAAAVAQGPGPQQSSNATTASAIAINPAQSLANTSTHSASSTGSSTPDLSTNNTSSSSNATTSPQNSAKMPSSMTDMFASLHEMLQEYHGELAQTGSPSILCSALPNHWRSNKSLPGAFKVIALDDVPDGTLVSIKCGNDENYCGELRNCTTTMKNQVAKFNDLRFVGRSGRGKSFTLTITIATYPVQIASYSKAIKVTVDGPREPRSKQSYGYPHPGAFNPFMLNPAWLDAAYMTYGYADYFRHQAAAQAAQVHHPALAKSSASSVSPNPNPSVATSSSSAVQPSEYPHPAAAVAAAAGQPAAMMPSPPGAAPATPYAIPQFPFNHVAAAAAAKAATPHAFHPYNFAAAAGLRARNAALHHQSEPVHVSPASSRPSSSSPTQQHVLLKLNTSIETSSIHEQSASDGDSDDEQIDVVKSEFDLDKSLDVAPLRMRCDLKAPSAMKPLYHESGPGAVANSRQPSPETTTKIKSAAVQQKTVWRPY
MAPPIT interaction score (Bro): 3.14 (active)
